Screens as filed in PubChem BioAssay.
The list is not random: actives were taken first. Their share in the collection is about 10%.
KinaseGlo FLuc = counter-screen: inhibitors of Kinase-Glo firefly luciferase; Q27757; Kinase-Glo luciferase, ATP luminescence, 8 min; Potency, µM (highest dose often 38.3 µM), for inactives: at the top dose activity change, negative = inhibition, usual class: inhibitors; 200,000 compounds, 0.28% hits; AID 1379; active means well fitted inhibition curve with a large enough effect; inconclusive means small, poorly fitted or top-dose-only effect; further: potency means the concentration at half of the fitted maximal effect; nearly all actives have a fitted effect of over 60% in size
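Recombinant Kinase-Glo luciferase, 10 uM ATP (linear range), luciferin; imidazole pH 7.2 / KCl / MgCl2 / Tween / BSA buffer; 8 min RT; luminescence.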
ALDH1A1 inh = inhibitors of human aldehyde dehydrogenase 1A1. 220,000 compounds, 7.3% hits. Potency, µM (doses to about 75.3 µM), without a hit: top-dose activity, negative = inhibition, most hits filed as inhibitors. P00352. Purified ALDH1A1, NADH fluorescence, propionaldehyde substrate;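 further: potency means the concentration at half of the fitted maximal effect; plate controls were no enzyme wells and a reference inhibitor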
Target sequence (P00352 whole entry, looked up): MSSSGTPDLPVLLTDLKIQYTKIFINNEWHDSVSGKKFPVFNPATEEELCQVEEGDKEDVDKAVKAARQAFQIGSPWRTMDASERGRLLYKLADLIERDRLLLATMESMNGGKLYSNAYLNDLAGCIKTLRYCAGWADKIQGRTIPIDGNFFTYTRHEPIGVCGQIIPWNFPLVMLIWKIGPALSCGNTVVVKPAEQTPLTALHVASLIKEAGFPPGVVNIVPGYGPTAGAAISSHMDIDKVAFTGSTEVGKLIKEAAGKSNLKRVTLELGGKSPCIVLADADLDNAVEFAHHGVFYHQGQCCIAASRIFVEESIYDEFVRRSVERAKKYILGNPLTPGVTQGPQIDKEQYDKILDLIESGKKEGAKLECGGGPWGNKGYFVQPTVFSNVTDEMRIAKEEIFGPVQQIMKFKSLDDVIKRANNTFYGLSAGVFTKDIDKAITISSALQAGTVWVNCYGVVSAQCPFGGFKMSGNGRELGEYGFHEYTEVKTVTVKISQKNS
HPGD inh = blocks human HPGD enzyme activity; P15428; 150,000 compounds, 4.3% hits; purified HPGD, NADH fluorescence kinetic, PGE2 substrate; Potency, µM, for inactives: at the top dose activity change, negative = inhibition, most hits filed as inhibitors; AID 894; further: potency means the concentration at half of the fitted maximal effect
Target sequence (P15428 whole entry, looked up): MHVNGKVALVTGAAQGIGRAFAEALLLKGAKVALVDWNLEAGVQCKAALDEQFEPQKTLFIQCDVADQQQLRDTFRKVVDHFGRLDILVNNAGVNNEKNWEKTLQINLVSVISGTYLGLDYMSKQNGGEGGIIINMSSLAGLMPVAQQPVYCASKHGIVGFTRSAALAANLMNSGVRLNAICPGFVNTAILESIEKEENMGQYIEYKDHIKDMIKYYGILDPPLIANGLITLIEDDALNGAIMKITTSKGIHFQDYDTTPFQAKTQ
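20 nM HPGD preincubated 15 min at room temperature with compound in 50 mM Tris-HCl pH 8, 0.01% Tween 20. Started with 1 mM NAD+ and 30 uM prostaglandin E2; NADH fluorescence (360/450 nm) read 5 times over 30-s intervals, last minus first.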
Lamin A splicing = changes lamin A minigene splicing in HeLa cells. HeLa LMNA splicing GFP/RFP minigene ratio, 48 h. Potency, µM (highest dose often 46.1 µM), for inactives: at the top dose ratio change, negative = inhibition, most hits filed as inhibitors. 200,000 compounds, 0.01% hits; active means well fitted inhibition curve with a large enough effect in the signal ratio, with a control signal flat, not every such curve was filed as active; inconclusive means small, poorly fitted or top-dose-only effect, or effect the other way, or a change in a side signal; the % refers to the signal ratio; further: potency means the concentration at half of the fitted maximal effect
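S3 HeLa cells stably expressing lamin A-EGFP splicing minigene plus DsRed2, 600 cells/well, 48 h compound exposure at 37C. Laser-scanning cytometry; analysed as GFP (500-530 nm)/RFP (575-640 nm) total intensity ratio; 0.5% DMSO vehicle.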
PNC assembly inh = inhibitors of perinucleolar compartment assembly; PC3M PTB-GFP, PNC prevalence imaging, 16 h; stronger effect = lower value; activity change (PNC), negative = inhibition, % at 10 µM; 140,000 compounds, 3.1% hits;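 active means readout at or below -70, meaning at least 70% loss of cells showing the perinucleolar compartment, a nuclear body marking cancer cells; inconclusive means readout between -30 and a set limit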;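 further: plate controls were DMSO wells for no effect and camptothecin positive control wells for full effect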
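PC3M cells stably expressing PTB-GFP, 750–1000 cells/well, treated 16 h at 37 °C with compound (23 nl of library stock), in duplicate. After paraformaldehyde fixation and Hoechst stain, imaged at 20x; PNC prevalence scored by image analysis.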
An asterisk follows results filed as active; ? = inconclusive; · = no result given; ! = not confirmed by another sample; [ ] = dose if it differs, or a comment. Unless noted, the call rests on the fitted dose curve; in most records, active means well fitted inhibition curve with a large enough effect (not every such curve was filed as active); inconclusive means small, poorly fitted or top-dose-only effect, or another doubt; inactive means no such curve, though single readings can be large or run the other way. Unless noted, on the % scale 0 is the no-effect control and ±100 the full control effect.

SMILES	KinaseGlo FLuc	ALDH1A1 inh	HPGD inh	Lamin A splicing	PNC assembly inh
COc1ccc(CCNC(=O)c2nc3ncccn3n2)cc1OC	3%	0%	2%	3%	-107*
O=C(Cc1cccc2ccccc12)Nc1nnc(-c2cccc([N+](=O)[O-])c2)s1	-1%	7%	-11%	-1%	2
COc1ccccc1NC(=S)NC(=O)CC(C)C	-1%	-11%	-28%	4%	96
COC(=O)c1ccccc1NC(=S)NC(NC(=O)COc1ccccc1)C(Cl)(Cl)Cl (centres undefined)	-3%	?	22µM*	?	68
O=C(Nc1ccc(C(=O)OCc2cc(=O)n3c4c(sc3n2)CCCC4)cc1)c1ccc(F)cc1	·	·	·	8%[46 µM]	·
C=Cc1ccc(Cn2nc(-c3ccc(C)c(S(=O)(=O)N(CC)CC)c3)ccc2=O)cc1	·	·	·	4%[46 µM]	·
CC(=O)c1ccc(N2CCN(C(=O)c3ccc(NC(=O)C4CCCO4)cc3)CC2)cc1 (centres undefined)	-2%	-9%	25µM*	-3%	20
O=C(c1cc(-c2ccc(Cl)cc2Cl)on1)N1CCN(C(=O)c2ccco2)CC1	-1%	2.8µM*	10µM*	4%	-9
Cc1cc(=O)n2c(C(=O)Nc3ccc(C)c(C)c3)c(C(=O)Nc3ccccc3)sc2n1	0%	?	·	?	·
COc1ccc(C(C[N+](=O)[O-])c2c(-c3ccccc3)cc3ccccn23)c(OC)c1 (centres undefined)	8%	?	22µM*	-21%	?
Cc1ccc(N=Nc2c(N)[nH]n3c(=O)cc(-c4ccccc4)nc23)cc1	-2%	12%	-22%	-17%	-30
Cc1cccc(C)c1NC(=O)CN1C(=O)c2cccc3cccc1c23	·	·	·	-10%[46 µM]	·
O=C(Nc1cc(Oc2ccc(Cl)cc2)cc([N+](=O)[O-])c1)c1ccco1	1%	-3%	-23%	?	12
CCN(CC)c1ccc(NC(=O)COc2ccccc2C)cc1S(=O)(=O)Nc1ccccc1OC	1%	12µM*	28µM*	-8%	-13
COc1cccc(CNc2sc3c(c2C(=O)Nc2ccc(OC)cc2OC)CCC3)c1	·	·	·	-3%[46 µM]	·
COc1ccc(NC(=O)N2CCCC3(CCN(C(C)=O)CC3)C2)cc1	-4%	2%	-10%	·	·
O=C(c1ccccc1)c1cc([N+](=O)[O-])ccc1N1CCOCC1	2%	?	-7%	?	-112*
Cc1ccc(C)c(NC(=O)CSc2nnc([C@@H]3CCCN3C(=O)OC(C)(C)C)o2)c1	·	5%	·	3%	-119*
O=C1C(c2cc(=O)c3ccccc3[nH]2)=C(O)c2ccccc21	-19%	-7%	14µM*	?	26
Cc1cc(C(F)(F)F)c2c(=O)[nH]c(=O)n(Cc3ccccc3)c2n1	7%	11%	10µM*	6%	27
COc1ccc(CNc2oc(COc3ccc(Cl)cc3)nc2C#N)cc1	-2%	-5%	-23%	?	-11
O=C(N1CCOCC1)n1nnc2ccccc21	-6%	-9%	-5%	1%	?
COCCOC(=O)C1=C(C)NC(=S)NC1c1cccs1 (centres undefined)	-1%	22µM*	·	10%[46 µM]	·
CS/C(=N\S(=O)(=O)c1ccc(Cl)cc1)c1ccccc1	8%	-1%	-20%	-8%	0
Cc1ccc(S(=O)(=O)n2nc(-c3cccnc3)nc2N)cc1	0%	7%	-9%	6%	?
SMILES	KinaseGlo FLuc	ALDH1A1 inh	HPGD inh	Lamin A splicing	PNC assembly inh
CCNc1ccc(S(=O)(=O)N(C)C)cc1NCC(=O)Nc1ccccc1Br	0%	25µM*	·	1%[46 µM]	·
COc1cc(C(=O)CSc2nncn2C)cc(OC)c1OC	4%	13µM*	-20%	7%	-111*
Cc1[nH]c2ccccc2c1NC(=O)CN1CCN(C(=O)c2ccco2)CC1	·	6.3µM*	·	·	·
CCOc1cc(NC(=S)Nc2ccccc2)c(OCC)cc1NC(=O)c1ccc(OC)cc1	-1%	22µM*	-19%	4%	?
CN(C)CCOC(=O)[C@@H](c1ccccc1)C1(O)CCCC1	1%[17.1 µM]	5%[20.9 µM]	-3%	?	·
Cc1nc2sc3c(c2c(=O)[nH]1)CCCC3	-4%[7.66 µM]	1%[13.5 µM]	-9%	·	·
COc1cc(SC)ccc1C(=O)NC1CCCCC1	11%	?	22µM*	3%	-25
O=C(Nc1ccc(F)c(Cl)c1)C1CCN(S(=O)(=O)c2ccc3[nH]c(=O)ccc3c2)CC1	·	·	·	18%[46 µM]	·
COc1ccc(OCCSc2nc(N)cc(N)n2)cc1	-8%	?	25µM*	3%	8
COC(=O)/C(=C/c1cn(C)c2ccccc12)[N+](=O)[O-]	2%	1.8µM*	3.5µM*	-11%	?
CCCCN1C(=O)c2ccc(C(=O)Nc3ccccc3N3CCOCC3)cc2C1=O	1%	0.89µM*	·	·	·
C=CCOc1c(CNc2nccs2)cccc1OCC	1%	2.5µM*	-16%	-6%	?
O=C1OC2(c3cc(Br)c(O)c(Br)c3Oc3c2cc(Br)c(O)c3Br)c2c(Cl)c(Cl)c(Cl)c(Cl)c21	·	25µM*	13µM*	·	·
CC(=O)c1cccc(N(CC(=O)NCC2CCCO2)C(=O)CCC(=O)Nc2cc(C)on2)c1 (centres undefined)	-2%	-9%	-12%	?	-100*
COC(=O)c1c(NC(=S)Nc2ccc(F)cc2[N+](=O)[O-])sc2c1CCCCC2	·	4µM*	·	6%	7
C=CCN1C(=O)/C(=C\c2ccc(OC(=O)c3ccco3)c(OC)c2)SC1=S	0%	0.22µM*	·	·	·
CCOC(=O)c1cc2c(=O)n3ccccc3nc2n(C(C)C)c1=NC(=O)c1ccco1	0%	?	·	·	·
COCCn1nnnc1C(c1cc2cc(C)ccc2[nH]c1=O)N1CCc2ccccc21 (centres undefined)	-2%	3.2µM*	-22%	9%	11
Cc1ccc(S(=O)(=O)N2CCN(C(=O)/C=C/c3ccco3)CC2)cc1	3%	22µM*	-20%	-12%	-1
O=C(N/N=C/c1c[nH]c2ccccc12)c1sc2ccccc2c1Cl	-1%	?	-11%	-10%	?
COC(=O)C1=C(COc2ccc(C=O)cc2OC)NC(=O)NC1c1cc(C)ccc1C (centres undefined)	-1%	6.3µM*	-6%	-16%	2
COCCNC(=O)/C(C#N)=C/c1cccc(/C=C(\C#N)C(=O)NCCOC)c1	5%	?	25µM*	?	?
C[C@H]1[C@H](O)[C@@H](C)C=CC=CC=CC=CC=CC=CC=C[C@H](O[C@@H]2O[C@@H](C)[C@H](O)[C@@H](N)[C@@H]2O)C[C@@H]2O[C@](O)(C[C@@H](O)C[C@@H](O)[C@@H](O)CC[C@@H](O)C[C@@H](O)CC(=O)O[C@H]1C)C[C@H](O)[C@H]2C(=O)O	-19%[7.66 µM]	-18%[13.5 µM]	-2%	·	·
CCOC(=O)c1c(NC(=O)CSc2ncnc3ccccc23)sc(C)c1C	-3%	14µM*	-15%	?	19
O=C(NCCCN1CCN(c2ccc(F)cc2)CC1)c1sc2ncccc2c1-n1cccc1	·	·	·	-3%[46 µM]	·
SMILES	KinaseGlo FLuc	ALDH1A1 inh	HPGD inh	Lamin A splicing	PNC assembly inh
COc1ccc(CNC(=O)Cn2ncc3c([nH]c4ccccc43)c2=O)cc1	·	·	·	12%[46 µM]	·
CCCN(C(=O)c1ccco1)c1nnc(-c2cccc(C)c2)s1	-1%	?	·	-8%[46 µM]	·
CN(C(Cc1ccc(OS(=O)(=O)c2cccc3cnccc23)cc1)C(=O)N1CCN(c2ccccc2)CC1)S(=O)(=O)c1cccc2cnccc12 (centres undefined)	·	14µM*!	·	·	·
C=CCC(O)CC1C2C(CC(O)CC=C)C3C1C3C2OC(C)(C)C (centres undefined)	·	11%[13.5 µM]	·	·	·
NNc1cc(C(=O)O)ccc1Cl	·	22µM*	·	16%[46 µM]	·
O=C(Nc1ccc(Cc2ccncc2)cc1)C1CC1	0%	0%	-25%	1%	?
COc1ccc(S(=O)(=O)n2nc(-c3ccco3)nc2NCc2ccc(OC)c(OC)c2)cc1	·	·	·	-6%[46 µM]	·
